# Assay outcomes: PubChem, National Center for Advancing Translational Sciences (NCATS)
# HepG2 tox = counter-screen for TGF-b inhibitors: cytotoxicity in HepG2 cells. HepG2 CAGA-GFP viability, ATP luminescence, 18 h. Potency, µM (top dose mostly 46.1 µM), hits mostly cytotoxic. 0.76% of 410,000 active
#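 CellTiter-Glo luminescence gave cytotoxicity after 18 hours at 37 degrees C. The cells were HepG2 CAGA-GFP in 1% FBS DMEM, stimulated with 500 pg/mL TGF-beta after compound addition. %Activity was normalised to no-cell wells (complete cell-killing) and DMSO (no toxicity), and curves were fitted and classified.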
# IL1B secr inh = inhibitors of inflammasome signaling (IL-1 beta secretion); 4.7% of 360,000 active; AID 743279; activity change, % at 57.5 µM; THP-1 LPS/ATP IL-1B secretion, AlphaLISA, 16 h; stronger effect = lower value; in the data active = activity change below about -50%; inconclusive = mostly about -30% to -49%
#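 Secreted IL-1B measured by AlphaLISA bead assay after 16 h compound exposure of THP-1 cells; compounds (final up to 57.5 uM) added 1 h before LPS (250 ng/mL) and ATP (1.25 mM) stimulation; lower signal means less secretion.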
# ATXN2 expr inh = inhibitors of ATXN2 expression; HEK-293 ATXN2-luciferase reporter, luminescence, 24 h; Potency, µM (top dose mostly 57 µM), usual class: inhibitors; 0.72% of 360,000 active; AID 1745845; also: nearly all actives have a fitted effect of over 55% in size
#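 qHTS (up to 57 uM final) was run with 24 h compound exposure of reporter cells at 37 °C. Each well was multiplexed: SteadyGlo luminescence measured ATXN2-luciferase expression after a fluorogenic Gly-Phe-AFC viability readout (25 uM final).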
# TGFb inhibitor = inhibitors of TGF-b signaling | HepG2 CAGA-GFP TGF-b/SMAD3 reporter, GFP fluorescence, 18 h; TGF-beta stimulated, 500 pg/mL final | Potency, µM (series often up to 46.1 µM), usual class: inhibitors | 1.2% of 410,000 active; also: nearly all actives have a fitted effect of over 65% in size
#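 GFP signal (ex488/em500-530) from TGF-beta-stimulated HEPG2 CAGA-GFP cells, 500 pg/mL final, 18 h at 37 degrees C in DMEM plus 1% FBS, normalized to unstimulated and DMSO-stimulated controls.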
# S2 tox = reduces viability in counter-screen for ATXN expression inhibitors. S2 cells (HEK-293 line with an ATXN2-luciferase reporter) viability, CellTiter-Fluor protease fluorescence, 24 h. Potency, µM (highest dose often 56.7 µM), hits mostly cytotoxic. 0.49% of 400,000 active; also: nearly all actives have a fitted effect of over 40% in size
# Hits are given with their value; n = inactive; u = inconclusive; x = no result shown; [ ] = another dose, or the depositor's remark. Only some compounds are listed: those with a hit (about 5.7% of all), similar ones and a draw of the others. Unless noted, calls follow the shape of the dose curve; as a rule, active = well fitted curve in the direction sought with a large enough effect; inconclusive = small, poorly fitted or top-dose-only effect, or another doubt; inactive = no such curve, though single readings can be large; an effect the other way counts as inactive or inconclusive.
SMILES,HepG2 tox,IL1B secr inh,ATXN2 expr inh,TGFb inhibitor,S2 tox
CCC[C@H]1C[C@H](C(=O)N[C@@H]([C@@H]2O[C@@H](SC)[C@@H](O)[C@@H](O)[C@@H]2O)[C@H](C)Cl)N(C)C1,x,x,n,x,x
COc1cccc(C2=N/C(=C\N(C)C)C(=O)O2)c1,n,-61,n,n,u
COc1cccc(NC(=O)Cn2c(=O)n(-c3ccc(C)cc3)c(=O)c3ccccc32)c1,n,x,n,n,n
CCOc1ccc(N/C(SC)=C(/C#N)C(N)=O)cc1,n,n,n,n,n
N#CN=c1snc(-c2ccccc2Cl)n1-c1ccc(F)cc1,n,x,x,n,x
CCc1noc(-c2ccc(N3CCC(C)CC3)c([N+](=O)[O-])c2)n1,n,x,n,u,n
Cc1nc(C)n(CC(=O)NCC2Cc3cc(-c4cccc(OC(F)(F)F)c4)ccc3O2)n1 (centres undefined),x,x,x,x,n
CC(C)N1CCC(N2CCN(Cc3ccc(-c4ccccc4Cl)o3)CC2CCO)CC1 (centres undefined),n,u,n,n,n
COc1ccc(C(=O)N2CCOc3ccc(CN4CCN(c5ccccn5)CC4)cc3C2)o1,x,x,x,x,n
Cn1c2ccc(F)cc2c2nnc(SCCN3CCCCC3)nc21,n,-60,n,n,n
COc1ccc(-c2csc(N(CCCN(C)C)C(=O)c3ccccc3Cl)n2)cc1,n,-72,u,u,n
Cc1ccn2c(=O)c(C(=O)NCCc3ccccc3)c(O)nc2c1,n,x,n,n,n
CNC(=O)c1cc(Nc2nnc(-c3ccc(O)cc3)c3ccccc23)ccc1OC,n,-59,n,n,n
CCCCCC1CCNCC1,n,x,x,u,x
Cc1ccc(N(CC(=O)NCC(O)c2ccccc2)S(=O)(=O)c2ccc(C)cc2)cc1 (centres undefined),n,-94,n,n,n
O=C(Nc1ccc(Cl)cc1)Nc1nnc(CSc2ccc(Cl)cc2)s1,n,-58,u,n,u
CCN(CCC(=O)O)c1ccc(/C=C/c2ccnc3ccccc23)cc1,n,x,x,n,x
Cc1ccc(C(=O)Nc2ccc3c(c2)OCCO3)cc1,n,u,13µM,n,n
Cc1ccc(Cc2nc3ccccc3nc2SCC(=O)N2CCCCC2C)cc1 (centres undefined),n,x,u,15.8µM,u
C=CCn1c(NCc2cc(Cl)ccc2O)nc2ccccc21,n,-69.0,n,n,n
CC(C)(C)OC(=O)N1CCC(CC2CC(c3ccccc3)=NO2)(C(=O)NCc2ccccc2)CC1 (centres undefined),n,n,n,u,u
O=C1COc2ccc(C(=O)COC(=O)c3cc(S(=O)(=O)N4CCOCC4)ccc3F)cc2N1,n,-70.2,n,n,n
Cc1ccc(C)c(N(C(=O)Cc2cccs2)C(C(=O)NC2CCCC2)c2ccc(C)o2)c1 (centres undefined),n,n,n,n,n
c1ccc(OCCOCCN2CCN(C(c3ccccc3)c3ccccc3)CC2)cc1,n,-54,n,u,n
CC(C)(C)n1ncc2c(=O)n(Cc3ccc(Cl)c(SC(F)(F)F)c3)cnc21,n,x,x,n,x
SMILES,HepG2 tox,IL1B secr inh,ATXN2 expr inh,TGFb inhibitor,S2 tox
C(#Cc1ccccc1)C[N+]1(CC#Cc2ccccc2)CCCCC1,n,-86,n[11.3 µM],n,u
Cc1sc2nc(CSc3ccccc3)nc(N3CCOCC3)c2c1C,n,n,n,n,n
O=C1OC2(c3ccccc31)c1cc(I)c(O)c(I)c1Oc1c2cc(I)c(O)c1I,x,x,n,x,35µM
CC(=O)N(C(C)=O)N1C(=O)/C(=C/c2ccc(Cl)cc2)SC1=S,n,n,u,16µM,u
Cc1ccc(-c2ccc(=O)n(CC(=O)Nc3ccc(C(C)C)cc3)n2)cc1,n,x,n,n,u
CCCOc1ccc(Oc2nc(NCC(C)C)nc(N(C)C)n2)nn1,n,x,x,n,x
CC1(Cc2ccccc2OC(F)(F)F)C(=O)Nc2ccc(S(=O)(=O)NC3CCCCC3)cc21 (centres undefined),n,n,u,13µM,u
C=CCn1c(=N)n(CC(=O)c2ccc(Br)s2)c2ccccc21,n,-74,u,u,n
Cc1cc(NC(=O)Nc2cccc(Cl)c2)n(-c2ccccn2)n1,n,-73,n,u,n
OC(CN1c2ccccc2Sc2ccccc21)Cn1nnc2ccccc21 (centres undefined),18µM,u,n,n,u
